For 2 sequences, binding signal results are on record in article PMC7862700, “An all-to-all approach to the identification of sequence-specific readers for epigenetic DNA modifications on cytosine”.

Holding throughout (assay): DAPPL (digital affinity profiling via proximity ligation, sequencing); 10 mM Tris-HCl pH 7.5, 50 mM NaCl, 1 mM DTT, 4% glycerol, room temperature, 30 min; GST-TFs on glutathione beads, 16-mer random dsDNA library, 0.1% formaldehyde crosslink after washing; high values mean tight binding
Conditions in all cases: protein: recombinant; tags: N-terminal GST; dsDNA, one strand shown

The target of one test is T1, FLI1 (Homo sapiens, UniProt Q01543 1-452).
T1 sequence: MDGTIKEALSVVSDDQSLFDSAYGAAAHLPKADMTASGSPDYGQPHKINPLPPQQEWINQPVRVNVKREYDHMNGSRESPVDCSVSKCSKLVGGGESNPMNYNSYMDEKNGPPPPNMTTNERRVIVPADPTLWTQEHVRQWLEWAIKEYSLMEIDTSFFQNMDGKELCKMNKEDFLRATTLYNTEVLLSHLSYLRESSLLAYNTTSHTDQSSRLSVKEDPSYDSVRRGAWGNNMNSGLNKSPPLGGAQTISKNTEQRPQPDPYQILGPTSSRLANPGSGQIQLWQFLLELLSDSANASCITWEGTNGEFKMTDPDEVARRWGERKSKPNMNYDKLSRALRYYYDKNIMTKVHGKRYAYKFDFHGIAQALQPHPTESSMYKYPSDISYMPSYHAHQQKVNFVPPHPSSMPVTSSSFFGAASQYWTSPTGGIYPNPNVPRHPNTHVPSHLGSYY
A digest of the protocol:
(§1)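 Beads coated with glutathione captured GST-fused human transcription factors that had been expressed in yeast, and the factors were then given DNA barcodes and pooled with a tag-only sample. The pools were incubated with 200 nmole of a random double-stranded 16-mer DNA library in Tris/NaCl/DTT/glycerol buffer for 30 min at room temperature, washed, crosslinked with 0.1% formaldehyde and proximity-ligated with BsaI/T4 ligase at 37 °C for 1 h. PCR amplification and Illumina NextSeq500 sequencing came last. Binding signal is each hexamer's read frequency for a factor divided by its frequency for the tag-only sample.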

The next test concerns the target T2, ELK1 (Homo sapiens, UniProt P19419 1-428).
T2 sequence: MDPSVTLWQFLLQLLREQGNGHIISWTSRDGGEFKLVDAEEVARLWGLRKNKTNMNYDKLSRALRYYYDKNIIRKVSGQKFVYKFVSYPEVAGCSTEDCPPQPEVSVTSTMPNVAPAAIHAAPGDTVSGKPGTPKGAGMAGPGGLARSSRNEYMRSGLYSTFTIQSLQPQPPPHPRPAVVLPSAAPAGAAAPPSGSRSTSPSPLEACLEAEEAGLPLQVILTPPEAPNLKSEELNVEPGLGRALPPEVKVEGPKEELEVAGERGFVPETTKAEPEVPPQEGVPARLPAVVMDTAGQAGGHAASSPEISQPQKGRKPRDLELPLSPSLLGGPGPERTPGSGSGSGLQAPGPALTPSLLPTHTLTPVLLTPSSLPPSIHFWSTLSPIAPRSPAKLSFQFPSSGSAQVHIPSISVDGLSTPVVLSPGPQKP
In a few lines:
as §1

Another test deals with T3, GABPA (Homo sapiens, UniProt Q06546 1-454).
T3 sequence: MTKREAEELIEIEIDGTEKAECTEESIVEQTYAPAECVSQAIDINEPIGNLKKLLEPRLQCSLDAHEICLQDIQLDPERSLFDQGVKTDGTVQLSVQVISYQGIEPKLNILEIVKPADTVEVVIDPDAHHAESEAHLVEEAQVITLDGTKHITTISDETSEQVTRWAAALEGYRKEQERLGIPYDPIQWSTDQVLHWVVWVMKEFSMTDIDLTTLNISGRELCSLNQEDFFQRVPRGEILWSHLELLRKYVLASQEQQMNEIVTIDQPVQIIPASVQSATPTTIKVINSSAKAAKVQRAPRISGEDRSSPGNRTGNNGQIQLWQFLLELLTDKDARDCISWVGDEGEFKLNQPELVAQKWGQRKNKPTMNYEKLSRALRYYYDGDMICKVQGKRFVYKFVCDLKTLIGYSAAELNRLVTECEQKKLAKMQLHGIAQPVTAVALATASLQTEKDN
In a few lines: as §1

In a further test the target is T4, ERG (Homo sapiens, UniProt P11308 1-479).
T4 sequence: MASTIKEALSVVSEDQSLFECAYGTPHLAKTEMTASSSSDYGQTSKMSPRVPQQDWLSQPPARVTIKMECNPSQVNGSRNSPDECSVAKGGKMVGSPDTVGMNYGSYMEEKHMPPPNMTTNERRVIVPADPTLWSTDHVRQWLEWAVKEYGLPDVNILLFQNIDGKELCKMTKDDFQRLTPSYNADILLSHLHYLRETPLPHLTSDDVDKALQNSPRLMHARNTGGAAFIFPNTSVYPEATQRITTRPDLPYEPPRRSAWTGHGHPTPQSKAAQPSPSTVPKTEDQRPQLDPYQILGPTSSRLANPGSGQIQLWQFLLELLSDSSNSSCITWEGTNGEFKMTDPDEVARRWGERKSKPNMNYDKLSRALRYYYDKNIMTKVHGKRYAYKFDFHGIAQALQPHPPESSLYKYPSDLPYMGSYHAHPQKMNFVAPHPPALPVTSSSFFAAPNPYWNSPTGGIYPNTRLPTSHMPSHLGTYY
In a few lines: as §1

The target of another test is ELF1 (Homo sapiens, UniProt P32519 1-619). A digest of the protocol:
as §1

For the next test, the target named is T5, EHF (Homo sapiens, UniProt Q9NZC4 1-300).
T5 sequence: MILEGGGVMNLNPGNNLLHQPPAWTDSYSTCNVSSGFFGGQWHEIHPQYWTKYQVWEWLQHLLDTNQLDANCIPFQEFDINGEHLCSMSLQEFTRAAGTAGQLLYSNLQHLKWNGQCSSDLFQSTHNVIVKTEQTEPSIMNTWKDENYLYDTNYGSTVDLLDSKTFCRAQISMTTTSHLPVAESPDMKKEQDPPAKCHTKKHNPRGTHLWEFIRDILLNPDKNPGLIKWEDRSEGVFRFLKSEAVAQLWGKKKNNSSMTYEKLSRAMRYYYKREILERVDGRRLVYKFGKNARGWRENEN
A digest of the protocol: as §1

In a further test the target is SPI1 (Homo sapiens, UniProt P17947 1-270). In a few lines:
as §1

The target of another test is T6, FEV (Homo sapiens, UniProt Q99581 1-238).
T6 sequence: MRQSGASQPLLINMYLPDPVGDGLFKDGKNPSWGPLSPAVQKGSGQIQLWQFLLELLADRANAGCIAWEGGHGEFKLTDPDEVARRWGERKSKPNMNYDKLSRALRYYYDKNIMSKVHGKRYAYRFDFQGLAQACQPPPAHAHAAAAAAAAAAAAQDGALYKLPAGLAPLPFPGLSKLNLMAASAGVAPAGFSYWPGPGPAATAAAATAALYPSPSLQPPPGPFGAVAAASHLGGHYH
A digest of the protocol:
as §1

A further test has as its target ETV5 (Homo sapiens, UniProt P41161 1-510). In a few lines: as §1
The next test deals with T7, SPIC (Homo sapiens, UniProt Q8N5J4 1-248).
T7 sequence: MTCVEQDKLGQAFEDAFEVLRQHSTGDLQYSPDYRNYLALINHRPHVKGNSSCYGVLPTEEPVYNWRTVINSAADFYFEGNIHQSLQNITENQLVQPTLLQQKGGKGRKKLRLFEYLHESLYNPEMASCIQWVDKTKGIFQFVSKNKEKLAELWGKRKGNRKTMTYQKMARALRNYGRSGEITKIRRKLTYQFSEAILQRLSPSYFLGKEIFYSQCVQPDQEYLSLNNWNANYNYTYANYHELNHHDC
A digest of the protocol: as §1

For the next test, the target named is T8, ETV3L (Homo sapiens, UniProt Q6ZN32 1-361).
T8 sequence: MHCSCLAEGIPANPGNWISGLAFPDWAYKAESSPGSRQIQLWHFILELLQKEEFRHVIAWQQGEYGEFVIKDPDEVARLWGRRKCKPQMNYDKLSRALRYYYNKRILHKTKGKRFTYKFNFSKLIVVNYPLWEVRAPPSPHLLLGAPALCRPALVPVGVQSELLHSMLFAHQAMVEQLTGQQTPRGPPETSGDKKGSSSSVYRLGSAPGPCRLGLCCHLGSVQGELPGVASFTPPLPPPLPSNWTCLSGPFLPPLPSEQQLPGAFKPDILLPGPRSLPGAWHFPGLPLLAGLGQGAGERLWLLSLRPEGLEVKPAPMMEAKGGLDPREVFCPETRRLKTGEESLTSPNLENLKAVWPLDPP
A digest of the protocol:
as §1

For another test, the target named is T9, ETS2 (Homo sapiens, UniProt P15036 1-469).
T9 sequence: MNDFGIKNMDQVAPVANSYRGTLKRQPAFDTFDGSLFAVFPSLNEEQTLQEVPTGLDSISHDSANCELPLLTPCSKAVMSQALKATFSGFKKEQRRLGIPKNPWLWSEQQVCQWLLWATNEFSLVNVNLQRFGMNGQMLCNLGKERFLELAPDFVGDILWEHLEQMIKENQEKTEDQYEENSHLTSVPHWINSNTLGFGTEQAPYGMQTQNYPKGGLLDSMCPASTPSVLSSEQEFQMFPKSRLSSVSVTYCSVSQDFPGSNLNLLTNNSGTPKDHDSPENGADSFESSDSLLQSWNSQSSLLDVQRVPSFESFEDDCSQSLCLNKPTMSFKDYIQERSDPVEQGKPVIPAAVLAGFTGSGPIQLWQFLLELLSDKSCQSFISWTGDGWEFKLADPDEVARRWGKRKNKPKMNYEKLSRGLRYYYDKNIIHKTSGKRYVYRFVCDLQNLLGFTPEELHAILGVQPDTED
In a few lines:
as §1

Another test concerns the target T10, ELF5 (Homo sapiens, UniProt Q9UKW6-2 1-255).
T10 sequence: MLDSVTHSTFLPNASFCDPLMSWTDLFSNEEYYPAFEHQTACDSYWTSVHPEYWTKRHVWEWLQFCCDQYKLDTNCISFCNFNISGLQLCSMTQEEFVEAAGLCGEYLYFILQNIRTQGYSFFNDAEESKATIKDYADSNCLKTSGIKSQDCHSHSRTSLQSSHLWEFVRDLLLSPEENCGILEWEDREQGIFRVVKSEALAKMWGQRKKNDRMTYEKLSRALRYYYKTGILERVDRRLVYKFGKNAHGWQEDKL
In a few lines:
as §1

In a further test the target is T11, ETV3 (Homo sapiens, UniProt P41162-2 1-143).
T11 sequence: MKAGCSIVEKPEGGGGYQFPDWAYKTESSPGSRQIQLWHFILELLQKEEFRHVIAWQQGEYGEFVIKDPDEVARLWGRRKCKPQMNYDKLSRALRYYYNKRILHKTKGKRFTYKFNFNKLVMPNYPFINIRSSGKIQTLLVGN
A digest of the protocol:
as §1

In another test the target is SPIB (Homo sapiens, UniProt Q01892 1-262). In a few lines:
as §1

For a further test, the target named is T12, ELK3 (Homo sapiens, UniProt P41970 1-407).
T12 sequence: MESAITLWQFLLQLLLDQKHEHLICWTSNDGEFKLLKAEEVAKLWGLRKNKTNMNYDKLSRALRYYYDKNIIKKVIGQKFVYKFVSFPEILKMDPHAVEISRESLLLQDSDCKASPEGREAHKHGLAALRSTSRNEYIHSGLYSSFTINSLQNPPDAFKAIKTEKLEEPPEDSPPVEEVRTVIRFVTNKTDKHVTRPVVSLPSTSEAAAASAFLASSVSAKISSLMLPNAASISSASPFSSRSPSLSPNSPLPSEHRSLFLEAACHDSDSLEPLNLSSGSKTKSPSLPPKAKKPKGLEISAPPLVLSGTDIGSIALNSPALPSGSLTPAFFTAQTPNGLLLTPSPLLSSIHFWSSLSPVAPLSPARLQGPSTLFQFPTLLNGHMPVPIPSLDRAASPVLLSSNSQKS
In a few lines: as §1

The target of another test is ETV1 (Homo sapiens, UniProt P50549 1-477). In a few lines:
as §1

In a further test the target is ETV6 (Homo sapiens, UniProt P41212 1-452). In a few lines:
as §1

Sequence of ETV5 (P41161 whole entry): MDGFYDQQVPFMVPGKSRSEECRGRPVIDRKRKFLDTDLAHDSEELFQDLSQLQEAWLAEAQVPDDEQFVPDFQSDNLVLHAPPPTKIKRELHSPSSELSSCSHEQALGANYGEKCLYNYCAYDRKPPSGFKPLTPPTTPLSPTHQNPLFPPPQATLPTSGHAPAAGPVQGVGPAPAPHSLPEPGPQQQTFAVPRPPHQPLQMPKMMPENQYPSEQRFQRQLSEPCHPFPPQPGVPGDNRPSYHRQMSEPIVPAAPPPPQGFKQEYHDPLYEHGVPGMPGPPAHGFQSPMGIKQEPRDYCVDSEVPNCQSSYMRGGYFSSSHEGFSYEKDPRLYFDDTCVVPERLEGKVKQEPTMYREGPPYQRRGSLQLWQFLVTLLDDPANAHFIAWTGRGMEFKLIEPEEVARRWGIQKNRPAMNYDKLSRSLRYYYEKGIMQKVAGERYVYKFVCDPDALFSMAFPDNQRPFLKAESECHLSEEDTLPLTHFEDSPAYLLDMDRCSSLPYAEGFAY
Sequence of SPIB (Q01892 whole entry): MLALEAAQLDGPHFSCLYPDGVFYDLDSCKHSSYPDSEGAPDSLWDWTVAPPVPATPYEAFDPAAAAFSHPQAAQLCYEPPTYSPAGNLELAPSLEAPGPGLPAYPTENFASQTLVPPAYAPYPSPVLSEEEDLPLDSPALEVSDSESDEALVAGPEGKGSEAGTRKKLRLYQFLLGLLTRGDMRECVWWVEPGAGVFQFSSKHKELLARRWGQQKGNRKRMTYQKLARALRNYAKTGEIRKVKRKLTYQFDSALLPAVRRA
Sequence of ELF1 (P32519 whole entry): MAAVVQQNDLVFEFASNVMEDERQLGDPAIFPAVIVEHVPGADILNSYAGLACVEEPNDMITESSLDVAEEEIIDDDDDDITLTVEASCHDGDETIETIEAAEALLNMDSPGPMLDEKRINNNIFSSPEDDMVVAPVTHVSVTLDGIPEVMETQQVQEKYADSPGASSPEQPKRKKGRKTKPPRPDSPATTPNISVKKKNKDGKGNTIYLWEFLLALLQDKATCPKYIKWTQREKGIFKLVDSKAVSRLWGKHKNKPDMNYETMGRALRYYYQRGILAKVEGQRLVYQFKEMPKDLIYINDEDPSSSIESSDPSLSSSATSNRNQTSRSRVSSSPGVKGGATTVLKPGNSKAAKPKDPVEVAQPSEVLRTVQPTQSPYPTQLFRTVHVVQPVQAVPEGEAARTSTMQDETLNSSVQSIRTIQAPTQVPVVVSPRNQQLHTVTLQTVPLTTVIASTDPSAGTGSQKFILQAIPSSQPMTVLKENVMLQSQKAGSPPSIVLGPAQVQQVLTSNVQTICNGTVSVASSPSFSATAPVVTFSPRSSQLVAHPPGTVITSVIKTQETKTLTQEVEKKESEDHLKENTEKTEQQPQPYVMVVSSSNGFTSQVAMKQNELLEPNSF
Sequence of ETV6 (P41212 whole entry): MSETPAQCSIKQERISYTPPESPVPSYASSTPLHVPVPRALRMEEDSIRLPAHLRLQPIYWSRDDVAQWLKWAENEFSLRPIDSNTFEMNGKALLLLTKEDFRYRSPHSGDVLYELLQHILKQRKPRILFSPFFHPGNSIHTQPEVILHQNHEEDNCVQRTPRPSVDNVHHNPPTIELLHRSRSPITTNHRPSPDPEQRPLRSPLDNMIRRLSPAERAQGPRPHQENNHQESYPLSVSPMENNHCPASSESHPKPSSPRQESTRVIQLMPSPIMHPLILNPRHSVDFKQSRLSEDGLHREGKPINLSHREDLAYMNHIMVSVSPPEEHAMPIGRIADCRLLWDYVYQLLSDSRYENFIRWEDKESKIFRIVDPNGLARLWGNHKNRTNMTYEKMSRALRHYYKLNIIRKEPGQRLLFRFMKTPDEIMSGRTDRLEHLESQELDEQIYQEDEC
Sequence of ETV1 (P50549 whole entry): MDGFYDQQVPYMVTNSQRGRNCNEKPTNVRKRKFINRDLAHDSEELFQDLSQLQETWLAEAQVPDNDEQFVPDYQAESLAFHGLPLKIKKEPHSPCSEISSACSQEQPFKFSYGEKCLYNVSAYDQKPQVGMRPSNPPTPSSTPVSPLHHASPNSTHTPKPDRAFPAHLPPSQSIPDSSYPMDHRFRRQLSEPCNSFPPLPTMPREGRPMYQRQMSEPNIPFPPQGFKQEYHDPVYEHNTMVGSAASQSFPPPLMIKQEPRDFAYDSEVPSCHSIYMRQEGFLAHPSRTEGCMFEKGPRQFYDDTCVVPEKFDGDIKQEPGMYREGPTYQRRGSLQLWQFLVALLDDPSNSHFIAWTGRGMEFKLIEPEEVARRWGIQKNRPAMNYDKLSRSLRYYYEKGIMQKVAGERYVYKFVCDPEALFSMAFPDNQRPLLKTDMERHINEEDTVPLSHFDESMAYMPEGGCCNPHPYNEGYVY

As to ACTAGG, the binding signal is 1.03 fold enrichment (6-mer frequency, TF over GST control) with FLI1; 1.1 fold enrichment (6-mer frequency, TF over GST control) with ELK1; 1.09 fold enrichment (6-mer frequency, TF over GST control) in the test with GABPA; 1.03 fold enrichment (6-mer frequency, TF over GST control) with ERG; 1.08 fold enrichment (6-mer frequency, TF over GST control) with ELF1; 1.04 fold enrichment (6-mer frequency, TF over GST control) with EHF. The binding signal is 1.07 fold enrichment (6-mer frequency, TF over GST control) in the test with SPI1; 1.02 fold enrichment (6-mer frequency, TF over GST control) in the test with FEV; 1.03 fold enrichment (6-mer frequency, TF over GST control) with ETV5; 1.21 fold enrichment (6-mer frequency, TF over GST control) with SPIC; 1.04 fold enrichment (6-mer frequency, TF over GST control) in the test with ETV3L; 1.08 fold enrichment (6-mer frequency, TF over GST control) with ETS2. In addition, the binding signal in the test with ELF5 is 1 fold enrichment (6-mer frequency, TF over GST control); in the test with ETV3, 1.03 fold enrichment (6-mer frequency, TF over GST control).

Turning to AACGGA, the binding signal is 1.05 fold enrichment (6-mer frequency, TF over GST control) in the test with FLI1; 1.08 fold enrichment (6-mer frequency, TF over GST control) with ELK1; 1.18 fold enrichment (6-mer frequency, TF over GST control) with ERG; 1.13 fold enrichment (6-mer frequency, TF over GST control) in the test with EHF; 1.15 fold enrichment (6-mer frequency, TF over GST control) in the test with SPI1; 1.07 fold enrichment (6-mer frequency, TF over GST control) with SPIB. Further, the binding signal was 1.13 fold enrichment (6-mer frequency, TF over GST control) in the test with ELK3; 1.35 fold enrichment (6-mer frequency, TF over GST control) in the test with FEV; 1.1 fold enrichment (6-mer frequency, TF over GST control) with ETV5; 1.04 fold enrichment (6-mer frequency, TF over GST control) with SPIC; 1.11 fold enrichment (6-mer frequency, TF over GST control) with ETV1; 1.01 fold enrichment (6-mer frequency, TF over GST control) in the test with ETV3L. For the same sequence, the binding signal with ETS2 was 1.15 fold enrichment (6-mer frequency, TF over GST control); in the test with ELF5, 1.11 fold enrichment (6-mer frequency, TF over GST control); in the test with ETV3, 1.08 fold enrichment (6-mer frequency, TF over GST control); with ETV6 it was 1.2 fold enrichment (6-mer frequency, TF over GST control).
